This note sets out measurements from the supplement of paper PMC8975748.

Structures can show the parent of a compound that is named as a salt.

The subject of this assay is Saccharomyces cerevisiae BY4741 SeMeCo community. Kind of assay: z-score of subpopulation abundance vs DMSO median, subpopulation auxotrophic for U; higher = larger share of this subpopulation than in DMSO controls. The following applies: 10 µM; 24 h; SM minimal medium; subpopulation (auxotrophy): U. How it is done: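 Fluorescent four-plasmid SeMeCo (self-establishing metabolically cooperating S. cerevisiae BY4741 community; plasmids pH-mRuby2, pL-mWasabi, pU-eCFP, pM-TagRFP657) was grown 24 h in minimal SM medium with each Selleck FDA-approved drug at 10 µM in 384-well plates. Cells were fixed and imaged by high-content confocal microscopy. For each auxotrophic subpopulation (and the prototroph), a z-score gives the deviation from the DMSO vehicle-control population median.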
As for `CC(N)C12CC3CC(CC(C3)C1)C2` (stereo not given) [Rimantadine], the “z-score of subpopulation abundance” value was 0.97.
Turning to `CN(Cc1ccc(C(C)(C)C)cc1)Cc1cccc2ccccc12` [Butenafine HCl], the “z-score of subpopulation abundance” value was -1.08.
On to `COC(=O)C1=C(C)NC(C)=C(C(=O)OCCN(C)Cc2ccccc2)C1c1cccc([N+](=O)[O-])c1` (stereo not given) [Nicardipine HCl], for which the “z-score of subpopulation abundance” value was -0.42.
The figure for `O=C1CN(/N=C/c2ccc([N+](=O)[O-])o2)C(=O)N1` [Nitrofurantoin] is -0.25; for `C[C@H](Nc1ncnc2nc[nH]c12)c1cc2cccc(Cl)c2c(=O)n1-c1ccccc1` [Duvelisib (IPI-145, INK1197)] it is 0.89; for `Nc1nc(/C(=C/CC(=O)O)C(=O)N[C@@H]2C(=O)N3C(C(=O)O)=CCS[C@H]23)cs1` [Ceftibuten dihydrate] it is -0.28.
The same measure for `CN(C)CCC[C@@]1(c2ccc(F)cc2)OCc2cc(C#N)ccc21` [Escitalopram Oxalate]: -0.79; for `O=C(O)c1cc(O)c2c(c1)[C@H]([C@H]1c3cc(C(=O)O)cc(O)c3C(=O)c3c(O[C@@H]4O[C@H](CO)[C@@H](O)[C@H](O)[C@H]4O)cccc31)c1cccc(O[C@@H]3O[C@H](CO)[C@@H](O)[C@H](O)[C@H]3O)c1C2=O` [Sennoside A]: 0.7.
The figure for `Cc1cc(C)nc(NS(=O)(=O)c2ccc(N)cc2)n1` [Sulfamethazine] is -0.82.
As for `Cc1nc(Nc2ccc(F)cc2)nc(N2CCc3ccccc3C2C)c1C` (stereo not given) [Revaprazan Hydrochloride], the “z-score of subpopulation abundance” value was 0.73.
The same measure for `CC(C(O)c1ccc(O)cc1)N1CCC(Cc2ccccc2)CC1` (stereo not given) [Ifenprodil Tartrate]: 0.69; for `Nc1ccc(S(=O)(=O)Nc2ncccn2)cc1` [Sodium sulfadiazine]: 0.32.
The figure for `C[n+]1ccccc1C=NO` [Pralidoxime Iodide] is 0.58; for `NC(=O)[C@@H]1CC[C@@H]2CN1C(=O)N2OS(=O)(=O)O` [Avibactam sodium] it is 0.13.
Turning to `CCN(CC)CCNC(=O)c1cc(Cl)c(N)cc1OC` [Metoclopramide HCl], the “z-score of subpopulation abundance” value was -1.06.
The figure for `O=C(Cn1cnnn1)N[C@@H]1C(=O)N2C(C(=O)O)=C(CSc3nncs3)CS[C@H]12` [Ceftezole sodium] is 1.07.
The figure for `Clc1ccc(COC(Cn2ccnc2)c2ccc(Cl)cc2Cl)cc1` (stereo not given) [Econazole] is 0.12; for `CCCNC(C)C(=O)Nc1ccccc1C` (stereo not given) [Prilocaine] it is -0.13; for `CN(C)CCn1nnnc1SCC1=C(C(=O)O)N2C(=O)[C@@H](NC(=O)Cc3csc(N)n3)[C@H]2SC1` [Cefotiam hydrochloride] it is -0.08.
The figure for `CO/N=C(\C(=O)N[C@@H]1C(=O)N2C(C(=O)O)=C(CSC(=O)c3ccco3)CS[C@H]12)c1csc(N)n1` [Ceftiofur HCl] is 1.47.
As to `C/C=C1\[C@H]2C=C(C)C[C@]1(N)c1ccc(=O)[nH]c1C2` [(-)-Huperzine A (HupA)], the “z-score of subpopulation abundance” value turned out to be 0.2.
Consider `COC(=O)C1=C(C#N)NC(C)=C(C(=O)OC(C)C)C1c1cccc([N+](=O)[O-])c1` (stereo not given) [Nilvadipine], for which the “z-score of subpopulation abundance” value was -1.16.
Consider `Cc1ccc(S(=O)(=O)NC(=O)NN2CC3CCCC3C2)cc1` (stereo not given) [Gliclazide], for which the “z-score of subpopulation abundance” value is -0.1.
For the compound `NC(=O)N/N=C/c1ccc([N+](=O)[O-])o1` [Nitrofural], the “z-score of subpopulation abundance” value was -0.14.
Consider `COc1ccc(CC2c3cc(OC)c(OC)cc3CC[N+]2(C)CCC(=O)OCCCCCOC(=O)CC[N+]2(C)CCc3cc(OC)c(OC)cc3C2Cc2ccc(OC)c(OC)c2)cc1OC` (stereo not given) [Atracurium Besylate], for which the “z-score of subpopulation abundance” value was -0.48.
In the case of `CN[C@H](CC(C)C)C(=O)N[C@H]1C(=O)N[C@@H](CC(N)=O)C(=O)N[C@H]2C(=O)N[C@H]3C(=O)N[C@H](C(=O)N[C@H](C(=O)O)c4cc(O)cc(O)c4-c4cc3ccc4O)[C@H](O)c3ccc(c(Cl)c3)Oc3cc2cc(c3O[C@@H]2O[C@H](CO)[C@@H](O)[C@H](O)[C@H]2O[C@H]2C[C@](C)(N)[C@H](O)[C@H](C)O2)Oc2ccc(cc2Cl)[C@H]1O` [Vancomycin HCl], the “z-score of subpopulation abundance” value is -0.35.
As to `Cc1cc(CC(C)CC(C)(C)C)n(O)c(=O)c1` (stereo not given) [Piroctone Olamine], the “z-score of subpopulation abundance” value was 1.32.
The same measure for `CN1CCN(CCCN2c3ccccc3Sc3ccc(C(F)(F)F)cc32)CC1` [Trifluoperazine 2HCl]: 0.38; for `C=CC[C@@H]1/C=C(\C)C[C@H](C)C[C@H](OC)[C@H]2O[C@@](O)(C(=O)C(=O)N3CCCC[C@H]3C(=O)O[C@H](/C(C)=C/[C@@H]3CC[C@@H](O)[C@H](OC)C3)[C@H](C)[C@@H](O)CC1=O)[C@H](C)C[C@@H]2OC` [Tacrolimus (FK506)]: -0.41.
Turning to `CCOc1ccc(NC(C)=O)cc1` [Phenacetin], the “z-score of subpopulation abundance” value was 0.86.
On to `CCCCCNC(=N)N/N=C/c1c[nH]c2ccc(OC)cc12` [Tegaserod Maleate], for which the “z-score of subpopulation abundance” value is -1.24.
The same measure for `CCCCCCCCCCCC(=O)O` [Lauric Acid]: 0.57.
Take `C[C@@H]1O[C@@H]1P(=O)(O)O` [Fosfomycin Disodium]: the “z-score of subpopulation abundance” value was -0.22.
The same measure for `CC(C(=O)O)c1ccc2c(c1)[nH]c1ccc(Cl)cc12` (stereo not given) [Carprofen]: -3.82; for `COC(=O)C1=C(C)NC(C)=C(C(=O)OC)C1c1ccccc1[N+](=O)[O-]` [Nifedipine]: 0.12.
The same measure for `COc1ccnc(C[S+]([O-])c2nc3cc(-n4cccc4)ccc3[nH]2)c1C` (stereo not given) [Ilaprazole sodium]: -1.54.
Regarding `CCn1cc(C(=O)O)c(=O)c2cc(F)c(N3CCN(C)CC3)cc21` [Pefloxacin Mesylate Dihydrate], the “z-score of subpopulation abundance” value is 0.5.
The same measure for `O=C1c2cccc3c2[C@H](CCC3)CN1[C@@H]1CN2CCC1CC2` [Palonosetron HCl]: 0.17.
For the compound `CO[C@@H]1[C@@H](OC(N)=O)[C@@H](O)[C@H](Oc2ccc3c(O)c(NC(=O)c4ccc(O)c(CC=C(C)C)c4)c(=O)oc3c2C)OC1(C)C` [Novobiocin Sodium], the “z-score of subpopulation abundance” value turned out to be 0.65.
The same measure for `CCC[C@@H]1C[C@@H](C(=O)N[C@@H]([C@H]2O[C@H](SC)[C@H](O)[C@@H](O)[C@H]2O)[C@@H](C)O)N(C)C1` [Lincomycin Hydrochloride Monohydrate]: 0.86.
